The source of these data is PubChem BioAssay (EPA / NIEHS).

Where “and” joins values, the source holds several entries; their conditions need not be identical. Identical values can stand only once. Results filed as inconclusive are left out. More than one record can exist for a structure, and the calls need not agree. Calls of active or inactive are those of the source. Rule for the calls, unless noted: active = hit-call score of the fitted dose curve at least 0.9, where 1 is the maximum; inactive = score below 0.9.

Assay [1] in a line: BSK_BT_PBMCCytotoxicity: PBMC Cytotoxicity Assessment in the BioMAP Diversity Plus: BT Assay (AID 2284225).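 Note: PBMC viability measured by Alamar Blue dye reduction fluorescence.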 Conditions: primary human B cells with PBMC. The method in brief:
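75,000 cells/well; cpd 1 h → SEB + TSST-1 (20 ng/mL final each) → 90 h → Alamar Blue 6 h → fluor. 546/580 nm. DMSO = neg. control/baseline.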

Read-out in assay [2]: Secreted IgG (sIgG), gene 3500
The assay can be described thus: BSK_BT_sIgG: BioMAP Diversity Plus: BT Assay for Secreted IgG (sIgG) Biomarker Activity (AID 2284226). Conditions: primary human B cells with PBMC. A digest of the protocol: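 Secreted IgG from a human primary B cell–PBMC co-culture was measured by ELISA 24 hours after dosing, with DMSO defining baseline activity.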

A short description of assay [3]: BSK_BT_Bcell_Proliferation: Viability Assessment in the BioMAP Diversity Plus: BT Assay for B cell Proliferation (AID 2284227). The note with it: primary human B cells with PBMC. The method in brief:
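Human B cell/PBMC co-culture; test chemical added; 72 h; TCA fix (10%), 0.1% SRB stain, A560 for total protein as a proliferation read-out; positive-direction fit vs DMSO baseline.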

Read-out in assay [4]: Interleukin 6 (IL6), IL6 (gene 3569)
As to the kind of experiment: BSK_BT_xIL6: BioMAP Diversity Plus: BT Assay for Interleukin 6 (IL6) Biomarker Activity (AID 2284228). The note with it: primary human B cells with PBMC. A digest of the protocol:
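Chemical added to human B cell/PBMC co-culture → 24 h → supernatant IL-6 by Luminex xMAP → fit vs DMSO baseline, upward direction.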

Read-out in assay [5]: Interleukin 17A (IL17A), IL17A (gene 3605)
The assay can be described thus: BSK_BT_xIL17A: BioMAP Diversity Plus: BT Assay for Interleukin 17A (IL17A) Biomarker Activity (AID 2284229). Conditions: primary human B cells with PBMC. The method in brief:
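Chemicals were added to a human B cell and PBMC co-culture. After 24 h, secreted IL-17A was measured with Luminex xMAP. Curves were fitted in the positive direction, with DMSO wells as baseline.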

Read-out in assay [6]: Tumor necrosis factor (Homo sapiens) (UniProt P01375)
As to the kind of experiment: BSK_BT_xTNFa: BioMAP Diversity Plus: BT Assay for Tumor necrosis factor alpha (TNF-alpha) Biomarker Activity (AID 2284230). Conditions: primary human B cells with PBMC. A digest of the protocol:
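Read-out: Luminex xMAP quantitation of secreted TNF-alpha from a B cell/PBMC co-culture 24 h after compound addition. Signal analysed relative to DMSO vehicle, positive fitting direction.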

Read-out in assay [7]: Vascular cell adhesion molecule 1 (VCAM1), VCAM1 (gene 7412)
As to the kind of experiment: BSK_MyoF_VCAM1: BioMAP Diversity Plus: MyoF Assay for Vascular cell adhesion molecule 1 (VCAM1) Biomarker Activity (AID 2284231). The note with it: primary human lung fibroblasts. The method in brief:
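Steps: fibroblasts from human lung exposed to compound; biomarker quantified by ELISA at 24 h; values analysed for upward change over the DMSO baseline.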

Assay [8] is described as follows: CCTE_Mundy_HCI_hNP1_Pro_ResponderAvgInten: CCTE's Proliferation Assay in human neuroprogenitor cells, Mundy Lab (AID 2284224; active = hit-call score of the fitted dose curve at least 0.9, where 1 is the maximum;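 note: human neural progenitor cells hNP1 derived from WA09 embryonic stem cells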). A digest of the protocol:
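Human neuroprogenitors (hNP1, WA09 lineage) receive test chemical after 40 to 44 hours of attachment. A four-hour BrdU pulse begins twenty hours later, followed by fixation and high content imaging; signal is referenced to DMSO controls.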

A short description of assay [9]: IUF_NPC1_viability_72hr: Viability Assessment at 72 hours in the Leibniz Research Institute for Environmental Medicine (IUF) Neural Progenitor Cell Proliferation Assay (NPC1) (AID 2284209). The method in brief: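 Each well receives one 0.3 mm progenitor sphere from fetal brain cortex; test chemical is added at plating and left three days. Viability comes from alamar blue fluorescence, multiplexed with LDH and BrdU readouts in the same well.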

A short description of assay [10]: CCTE_Mundy_HCI_Cortical_Synap_Neur_Matur_NeuriteSpotCountPerNeuriteLength: CCTE's Synaptogenesis and Neurite Maturation Assay in rat cortical cells for Neurite Spot Count per Neurite Length, Mundy Lab (AID 2284210). The method in brief: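 Rat primary cortical cultures, glia arrested with AraC at DIV 5, were dosed with media change at DIV 7 and fixed at DIV 12. Synaptophysin puncta per MAP2-labelled neurite length were quantified by high-content imaging versus DMSO.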

Assay [11] is described as follows: CCTE_Mundy_HCI_Cortical_Synap_Neur_Matur_BPCount: CCTE's Synaptogenesis and Neurite Maturation Assay in rat cortical cells for Branch Point Count, Mundy Lab (AID 2284211). A digest of the protocol:
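Branch point number is quantified by automated imaging of fluorescently labelled neurites and synapses in rat primary cortical neurons exposed from DIV 7 to DIV 12. Activity is analysed relative to DMSO negative control.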

A short description of assay [12]: CCTE_Mundy_HCI_Cortical_NOG_NeuriteCount: CCTE's Neurite Outgrowth Assay in rat cortical cells for Neurite Count, Mundy Lab (AID 2284212).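 Note: cells fixed about two days after chemical exposure began.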 A digest of the protocol:
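Neurite number per cell from high-content imaging of betaIII-tubulin immunostaining, with Hoechst nuclear counterstain.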

Assay [13] can be described thus: CCTE_Mundy_HCI_Cortical_NOG_NeuriteLength: CCTE's Neurite Outgrowth Assay in rat cortical cells for Neurite Length, Mundy Lab (AID 2284213). A digest of the protocol: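 Neurite length was read by high-content imaging of βIII-tubulin-labelled neurites in rat primary cortical cultures. Activity was fitted relative to DMSO.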
Assay [14] in a line: CCTE_Mundy_HCI_Cortical_Synap_Neur_Matur_NeuriteLength: CCTE's Synaptogenesis and Neurite Maturation Assay in rat cortical cells for Neurite Length, Mundy Lab (AID 2284214). The method in brief:
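Neurite length in rat primary cortical cultures is imaged after MAP2, synaptophysin and Hoechst staining. Dosing starts DIV 7, ending DIV 12; DMSO serves as negative control and baseline.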

Assay [15] in a line: CCTE_Mundy_HCI_Cortical_Synap_Neur_Matur_NeuriteSpotCountPerNeuron: CCTE's Synaptogenesis and Neurite Maturation Assay in rat cortical cells for Neurite Spot Count per Neuron Count, Mundy Lab (AID 2284215). A digest of the protocol: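 Synapse density is scored as synaptophysin spots along neurites per neuron in fixed rat cortical neurons, measured at DIV 12 after chemical dosing at DIV 7. DMSO is the negative control and activity baseline.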

A short description of assay [16]: CCTE_Mundy_HCI_Cortical_Synap_Neur_Matur_SynapseCount: CCTE's Synaptogenesis and Neurite Maturation Assay in rat cortical cells for Synapse Count, Mundy Lab (AID 2284218). A digest of the protocol: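 Synapse count per neuron is measured in rat cortical neurons exposed to chemicals between DIV 7 and DIV 12, with glial growth arrested by AraC at DIV 5. Synaptophysin and MAP2 staining is imaged automatically; activity is fitted relative to DMSO.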

Assay [17] can be described thus: CCTE_Mundy_HCI_Cortical_Synap_Neur_Matur_NeuriteCount: CCTE's Synaptogenesis and Neurite Maturation Assay in rat cortical cells for Neurite Count, Mundy Lab (AID 2284222).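 Note: exposure from day 7 to day 12 in vitro with readout at day 12.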 A digest of the protocol:
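Rat cortical neurons, 96-well; AraC DIV 5; chemical + media change DIV 7; end DIV 12. Fix PFA/Hoechst, anti-MAP2 + anti-synaptophysin IF. HCI neurite count vs DMSO baseline.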

A short description of assay [18]: CCTE_Mundy_HCI_Cortical_Synap_Neur_Matur_CellBodySpotCount: CCTE's Synaptogenesis and Neurite Maturation Assay in rat cortical cells for Cell Body Spot Count, Mundy Lab (AID 2284223). A digest of the protocol:
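Synapse number at neuronal cell bodies was quantified as synaptophysin puncta per neuron in rat cortical cultures exposed from DIV 7 to DIV 12. Values were normalised to DMSO.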

Sequence of Tumor necrosis factor (Homo sapiens) (P01375 whole entry, looked up): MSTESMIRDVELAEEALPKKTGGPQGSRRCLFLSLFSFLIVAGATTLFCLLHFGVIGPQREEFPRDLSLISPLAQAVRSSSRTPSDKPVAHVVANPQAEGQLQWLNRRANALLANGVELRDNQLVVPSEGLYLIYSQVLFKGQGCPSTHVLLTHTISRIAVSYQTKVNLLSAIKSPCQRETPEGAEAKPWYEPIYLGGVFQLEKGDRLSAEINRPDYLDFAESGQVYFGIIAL

For the molecule `O=C(O)C(F)(F)C(F)(F)C(F)(F)C(F)(F)C(F)(F)C(F)(F)C(F)(F)C(F)(F)C(F)(F)C(F)F`, the half-maximal activity concentration (AC50) in assay [1] is 22.9 µM (active); in assay [3], 16.4 µM (active); in assay [7], 21.5 µM (active) and 23.5 µM (active). Besides, the result in [1], in [2], in assay [3], in [4], in assay [5] and in assay [6] was inactive.
As for `CCc1ccc(C(c2ccc(CC)cc2)C(Cl)Cl)cc1`, the AC50 was 31.1 µM (active) in assay [1]; 14.7 µM (active) in [2]; 31.7 µM (active) in [3]; 27.8 µM (active) in assay [4]; 28.8 µM (active) in assay [5]; 28.5 µM (active) in assay [6]. Besides, the AC50 in [7] was 14.1 µM (active).
With `Cc1ccc(S(=O)(=O)OCC(F)(F)C(F)(F)C(F)(F)C(F)(F)C(F)(F)C(F)F)cc1`, the outcome in [1], in assay [2], in assay [3], in assay [4], in assay [5] and in assay [6] was inactive. The outcome in assay [7] was inactive. The AC50 in [2] was 41.7 µM (active).
Consider `O=S(=O)(OCC(F)F)C(F)(F)F`, for which the outcome in [1], in assay [2], in assay [3], in assay [4], in assay [5] and in assay [6] was inactive. Further, in [7], the outcome was inactive. The AC50 in assay [6] is 1.01 µM (active).
For `C=C(C)C(=O)OCC(F)(F)C(F)(F)C(F)(F)F`, the molecule was called inactive in assay [8], in [1], in [2], in assay [3], in assay [4] and in assay [5]. Also, the outcome in assay [6] and in [7] was inactive. For the same molecule, in [3], the AC50 was 2.27 µM (active).
As to `CC(CCl)OP(=O)(OC(C)CCl)OC(C)CCl` (centres undefined), the outcome in [9], in assay [10], in assay [11], in assay [12], in [13] and in assay [14] was inactive. In addition, the molecule was called inactive in [15], in assay [16], in assay [17], in [18], in assay [8] and in [1]. Moreover, the result in [2], in [3], in assay [4], in [5], in assay [6] and in assay [7] was inactive.
`CC(C)(C)C(=O)CC(=O)C(F)(F)C(F)(F)C(F)(F)F`: the result in assay [8], in [1], in [2], in assay [3], in assay [4] and in assay [5] was inactive. For the same molecule, the outcome in [6] and in assay [7] was inactive.
Regarding `O=C(O)C(F)(F)C(F)(F)C(F)(F)C(F)(F)C(F)(F)C(F)(F)C(F)(F)C(F)(F)C(F)(F)C(F)(F)C(F)(F)C(F)(F)C(F)(F)F`, the outcome in assay [1], in assay [2], in assay [3], in assay [4], in assay [5] and in assay [6] was inactive. For the same molecule, in [7], the outcome was inactive.
Regarding `O=C(O)C(F)(OC(F)(F)C(F)(OC(F)(F)C(F)(OC(F)(F)C(F)(F)C(F)(F)F)C(F)(F)F)C(F)(F)F)C(F)(F)F` (centres undefined), the result in assay [1], in assay [2], in assay [3], in assay [4], in [5] and in [6] was inactive. Also, the result in assay [7] was inactive.
As to `FC(F)(F)C(F)(F)C(F)(F)C(F)(F)C(F)(F)C(F)(F)C(F)(F)C(F)(F)CCS`, the outcome in assay [8], in assay [1], in [2], in assay [3], in assay [4] and in [5] was inactive. Besides, the result in assay [6] and in [7] was inactive. For the same molecule, the half-maximal activity concentration (AC50) in assay [7] is 6.22 µM (active).
For the molecule `N=C(N)C(F)(F)C(F)(F)C(F)(F)C(F)(F)C(F)(F)C(F)(F)C(F)(F)F`, the molecule was called inactive in assay [8], in assay [1], in [2], in [3], in [4] and in [5]. Also, the result in assay [6] and in [7] was inactive. In addition, the AC50 in assay [1] is 44.7 µM (active); in assay [2], 44.4 µM (active); in assay [3], 45.4 µM (active); in assay [4], 46 µM (active); in [5] it was 44.2 µM (active); in [6], 45.5 µM (active).
On to `FC(F)(Br)C(F)(F)C(F)(F)C(F)(F)C(F)(F)C(F)(F)Br`, for which the result in assay [1], in assay [2], in assay [3], in [4], in [5] and in assay [6] was inactive. In addition, the outcome in assay [7] was inactive.
On to `C=CC(=O)OCC(F)(F)C(F)(F)C(F)(F)C(F)(F)C(F)(F)C(F)(F)C(F)(F)F`, for which the AC50 was 14 µM (active) in [1] and 44.7 µM (active) in assay [6]. For the same molecule, the result in [1], in assay [2], in [3], in assay [4], in assay [5] and in assay [6] was inactive. In addition, in [7], the outcome was inactive.
With `C#C[C@]1(O)CC[C@H]2[C@@H]3CCc4cc(OC)ccc4[C@H]3CC[C@@]21C`, the outcome in assay [1], in assay [4], in assay [5] and in [7] was inactive. The results for the AC50 in assay [2], in assay [3] and in assay [6] were 7.71 µM (active), 29.6 µM (active) and 20 µM (active), respectively.
In the case of `FC(F)(F)C(F)(F)C(F)(F)N(C(F)(F)C(F)(F)C(F)(F)F)C(F)(F)C(F)(F)C(F)(F)F`, the outcome in assay [1], in assay [2], in assay [3], in [4], in [5] and in assay [6] was inactive. The outcome in [7] was inactive.

As usually defined, the AC50 is the midpoint of the concentration-response curve, whichever way the signal moves.
